The text below walks through data of PubChem BioAssay (EPA / NIEHS).

Records with an inconclusive call do not appear. Calls of active or inactive are those of the source. The calls were made as follows, unless noted: active = hit-call score of the fitted dose curve at least 0.9, where 1 is the maximum; inactive = score below 0.9.

The first assay concerns Brachyury (BRA) Protein Expression, Deisenroth Lab, TBXT (gene 6862). Put plainly: CCTE_Deisenroth_DEVTOX-GLR_Pluri_BRA: CCTE's DevTox GLR-Pluri Assay Evaluation of Brachyury (BRA) Protein Expression, Deisenroth Lab (AID 2284429; active = hit-call score of the fitted dose curve at least 0.9, where 1 is the maximum). Put shortly:
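An inducible fluorescent BRA reporter in RUES2-GLR cells tracks mesoderm differentiation. Compounds (10 concentrations, 1 nM - 200 uM) are dosed twice within a 48-h differentiation. The endpoint subtracts the 0.2% DMSO control from percent BRA+ cells.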
One may read the AC50 as the midpoint of the concentration-response curve, whichever way the signal moves. For `c1cc(-c2cnn3cc(-c4ccc(OCCN5CCCCC5)cc4)cnc23)ccn1`, the AC50 is 3.02 µM (active).
With `COc1ccc2[nH]c([S@@](=O)Cc3ncc(C)c(OC)c3C)nc2c1`, the AC50 was 46.4 µM (active).
The same measure, in the same setting: then `Oc1cc(O)c2c(c1)O[C@H](c1ccc(O)c(O)c1)[C@@H](O)C2`, with 157 µM (active); and `Nc1cccc2c1C(=O)N(C1CCC(=O)NC1=O)C2=O` (stereo not drawn), with 25.1 µM (active).

Test system in another assay: not listed separately
The experiment in a line: CCTE_Deisenroth_DEVTOX-GLR_Pluri_CellCount: Viability Assessment in CCTE's DevTox GLR-Pluri Assay Evaluation of Total Cell Counts, Deisenroth Lab (AID 2284430). Put shortly:
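RUES2-GLR human pluripotent cells, seeded 24 h, then differentiated 48 h with two chemical exposures 24 h apart; 10-point series 1 nM - 200 uM. Fixed, nuclear-stained, imaged (5 fields/well); nuclei count as % change vs 0.2% DMSO.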
As for `c1cc(-c2cnn3cc(-c4ccc(OCCN5CCCCC5)cc4)cnc23)ccn1`, the half-maximal activity concentration (AC50) was 3.39 µM (active).
Still for that read-out and setting: for `COc1ccc2[nH]c([S@@](=O)Cc3ncc(C)c(OC)c3C)nc2c1` the value was 31.3 µM (active).
Turning to `Oc1cc(O)c2c(c1)O[C@H](c1ccc(O)c(O)c1)[C@@H](O)C2`, the outcome was inactive.
On to `Nc1cccc2c1C(=O)N(C1CCC(=O)NC1=O)C2=O` (stereo not drawn), for which the call was inactive.
